High-throughput results deposited in PubChem BioAssay by National Center for Advancing Translational Sciences (NCATS).
Pf growth 96h = Primary qHTS for delayed death inhibitors of the malarial parasite plastid, 96 hour incubation; P. falciparum luciferase reporter growth, 96 h; Potency, µM (top dose mostly 28.7 µM), actives largely listed as inhibitors; actives 6.9% (n = 320,000); AID 504834, 2011
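Two-generation exposure (96 h) targets delayed-death phenotype. Reporter parasites carrying integrated firefly luciferase, in red cells at 2% hematocrit and 0.05% parasitemia final, kept at 37 C, 5% CO2; luminescence loss indicates inhibition.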
LmPK inhibitor = qHTS Assay for Inhibitors of Leishmania Mexicana Pyruvate Kinase (LmPK); Q27686; actives 0.37% (n = 290,000); purified LmPK, Kinase-Glo ATP luminescence, 1 h; Potency, µM (titrated, usually from 57.5 µM), hits mostly inhibitors
Target sequence (Q27686 whole entry, looked up): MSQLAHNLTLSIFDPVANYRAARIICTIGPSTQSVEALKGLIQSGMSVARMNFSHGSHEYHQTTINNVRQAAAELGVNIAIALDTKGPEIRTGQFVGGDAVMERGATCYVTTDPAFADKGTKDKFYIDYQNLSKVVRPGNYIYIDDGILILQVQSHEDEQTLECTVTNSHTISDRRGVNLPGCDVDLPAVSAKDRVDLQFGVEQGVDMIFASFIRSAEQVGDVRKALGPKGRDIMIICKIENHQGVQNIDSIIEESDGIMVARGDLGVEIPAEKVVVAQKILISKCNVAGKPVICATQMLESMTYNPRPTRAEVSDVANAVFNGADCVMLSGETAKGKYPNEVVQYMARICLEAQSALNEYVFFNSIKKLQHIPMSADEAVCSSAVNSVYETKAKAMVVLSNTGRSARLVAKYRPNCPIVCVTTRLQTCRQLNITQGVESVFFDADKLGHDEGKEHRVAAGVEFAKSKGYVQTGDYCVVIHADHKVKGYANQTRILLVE
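Kinase-Glo luminescence read after 1 h RT reaction of 0.1 nM LmPK with 0.5 mM PEP and 0.1 mM ADP. Activity scaled between uninhibited and enzyme-free controls.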
Cycloheximide cs = Cycloheximide Counterscreen for Small Molecule Inhibitors of Shiga Toxin; actives 12% (n = 300,000); cell reporter, cycloheximide protein synthesis inhibition counterscreen; AID 2314, 2010; max response, %; in the data active = max response mostly above about 13%, no sharp cut-off; inactive = mostly below about 14%; note: read at 38.3 µM for the half of the compounds with a filed dose
Shiga inhibitor = A qHTS for Small Molecule Inhibitors of Shiga Toxin; Vero cells, Shiga toxin protein synthesis inhibition reporter; inhibition, % at 38.7 µM; actives 9.2% (n = 290,000); AID 2315, 2010; in the data active = inhibition mostly above about 28%, no sharp cut-off; inactive = mostly below about 43%
Pf growth 48h = Primary qHTS for delayed death inhibitors of the malarial parasite plastid, 48 hour incubation; P. falciparum luciferase growth in erythrocytes, 48 h; actives 5.9% (n = 310,000); Potency, µM (series often up to 28.7 µM), most hits filed as inhibitors; AID 504832, 2011
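In quantitative HTS format, infected erythrocytes bearing luciferase-reporter parasites were treated for a single generation at 37 C. Luminescence after adding detection reagent served as the growth measure.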
Of the large screens only hits and unclear results are named; the others gave an inactive call. Rows were chosen to be rich in hits. Some 22% of all compounds tested hit in one or more screens of this group. Unless noted, calls come from the whole dose curve; as a rule, active = well fitted inhibition curve with a large enough effect; inconclusive = small, poorly fitted or top-dose-only effect, or another doubt; inactive = no such curve, though single readings can be large or run the other way.

COC(=O)N/N=C\c1cc(Br)ccc1OCc1ccccc1	none
CN1CCN(C(=S)Nc2ccc(S(N)(=O)=O)cc2)CC1	none
C=CCn1cc(C(=O)NCC2CCCO2)c(=O)c2cc(S(=O)(=O)N3CCCCCC3)ccc21 (centres undefined)	Pf growth 48h 11.7µM
Cc1ccc(-n2ncc3c2CC(C)(C)CC3NC(=O)C2CCOCC2)cc1 (centres undefined)	none
CC1=NN(C(N)=S)C(=O)C1N=Nc1ccc(Cl)cc1 (centres undefined)	Pf growth 96h inconclusive, Cycloheximide cs 33, Shiga inhibitor 77, Pf growth 48h inconclusive
Cc1cc2oc(C(=O)Nc3ccc(S(=O)(=O)Nc4nccs4)cc3)cc(=O)c2cc1Cl	Pf growth 96h 13.1µM
Oc1[nH]c2ccc(Br)cc2c1N=NC(=S)NCC1CCCO1 (centres undefined)	Pf growth 96h inconclusive, Pf growth 48h 5.86µM
O=C(Nc1oc2ccccc2c(=O)c1-c1ccc(Cl)cc1)c1ccco1	Cycloheximide cs 22
CC1=C(C(=O)Nc2cccc(F)c2)C(c2ccsc2)C2=C(CC(C)(C)CC2=O)N1 (centres undefined)	Pf growth 96h inconclusive, Pf growth 48h inconclusive
CCCCCCN(C(=O)CCCCCN1C(=O)NC(c2ccc(C3CCCCC3)cc2)C(C(=O)OCc2ccccc2)=C1C)C(C(=O)NCCCC)c1ccc(OCC(=O)OC)c(C(=O)OC)c1 (centres undefined)	Pf growth 96h 2.08µM, Pf growth 48h 2.94µM
O=C1CCC([N+](=O)[O-])C(c2cc(Br)ccc2F)N1 (centres undefined)	none
COc1ccc(N2CCN(C(=O)COC(=O)CSc3ccccc3)CC2)cc1	none (no result: LmPK inhibitor, Cycloheximide cs, Shiga inhibitor)
COCCn1c(C)cc(C(=O)CSc2cc(C)c3ccc(OC)cc3n2)c1C	Pf growth 96h inconclusive, Cycloheximide cs 18
CCCCCc1c(O)nc(SCCN2CCOCC2)[nH]c1=O	none
COc1ccc(-c2nnc(SCC(=O)NC3CCCC3)n2C)cc1	Pf growth 96h inconclusive
COC(=O)c1cc(NC(=O)Nc2cccc(Cl)c2)ccc1Cl	Pf growth 96h 15µM, Cycloheximide cs 22, Pf growth 48h 9.3µM
Oc1[nH]c2c(Cl)cc(Cl)cc2c1N=NC(=S)NCC1CCCO1 (centres undefined)	Pf growth 96h 6.57µM, Pf growth 48h 1.85µM
CN(C)C(=O)c1ccc(NC(=O)c2cccc(S(=O)(=O)N3CCCc4ccccc43)c2)cc1	Pf growth 96h 9.28µM, Pf growth 48h 5.22µM (no result: LmPK inhibitor, Cycloheximide cs, Shiga inhibitor)
Cc1ccc(-n2nc3c(Cl)nnc(C)c3c2C)cc1	Pf growth 96h 0.329µM, Pf growth 48h 0.415µM
O=C(CCOc1ccccc1)Nc1ccnn1C1CCN(CCc2ccccc2)CC1	Pf growth 96h 13.1µM
CC(=O)Nc1ccc(SCC(=O)N(C)C2CCS(=O)(=O)C2)cc1 (centres undefined)	none
CC(=O)c1cccc(N(CC(=O)NC2CCCCC2)C(=O)CCC(=O)Nc2nc(C)cs2)c1	Pf growth 96h inconclusive, Pf growth 48h inconclusive
CC(C)CCNC(=O)c1ccc2c(c1)ncn2C1CCCC1	Pf growth 96h inconclusive, Cycloheximide cs 34.3, Shiga inhibitor 124.5
CC(C)Oc1ccc(C(=O)NCCCNC(=O)c2ccccn2)cc1	none
COCCCNC(=O)c1ccc2c(c1)ncn2-c1ccc(C)cc1C	Pf growth 48h 12µM
COc1ccc(/C=N/NC(=O)c2ccn[nH]2)cc1Cn1cc([N+](=O)[O-])cn1	Cycloheximide cs 23, Shiga inhibitor 59
O=S(=O)(c1cccc(-c2csc(-c3cccnc3)n2)c1)N1CCCCC1	Pf growth 48h 9.3µM
Cc1ccc(-c2cc(C(=O)N3CCCC3)c3ccccc3n2)s1	Pf growth 96h inconclusive, Cycloheximide cs 20.2, Shiga inhibitor 52.1
Cc1ccc(C23CC4CC(CC(C(=O)NC(C)C(N)=O)(C4)C2)C3)cc1 (centres undefined)	none
Oc1cc(Nc2ccc(N3CCCCC3)cc2)cc2cccnc12	Pf growth 96h 0.0928µM, Pf growth 48h 0.104µM (no result: LmPK inhibitor, Cycloheximide cs, Shiga inhibitor)
COc1ccc(NC(=O)C2=Cc3ccccc3OC2)cc1	none
CC(C)c1ccc2oc(=O)cc(CN3CCCCC3)c2c1	Pf growth 96h inconclusive, Pf growth 48h 7.38µM
O=C(O)CSc1ncnc2scc(-c3ccccc3)c12	none
CCc1noc(C)c1C(=O)Nc1ncc(C)s1	Cycloheximide cs 18.6, Shiga inhibitor 41.2
CCCN1C(=O)/C(=C/c2cc(C)n(C)c2C)SC1=Nc1ccc(OC)cc1	Pf growth 96h 13µM, Pf growth 48h inconclusive
Nc1ccc(-c2nc3ccc(-c4nc5ccccc5o4)cc3[nH]2)cc1	Cycloheximide cs 28.2, Pf growth 48h 9.28µM
Cc1cc(S(=O)(=O)Nc2ccc(C(=O)NCC3(N(C)C)CCCCC3)cc2)ccc1F	Pf growth 96h 10µM, Pf growth 48h inconclusive (no result: LmPK inhibitor, Cycloheximide cs, Shiga inhibitor)
CCOc1cc2c(cc1OCC)-n1cccc1C(c1ccc(F)cc1)NC2 (centres undefined)	Pf growth 48h inconclusive
CCCCn1c(N)c(N(CCOC)C(=O)c2ccc(Br)s2)c(=O)[nH]c1=O	Pf growth 96h inconclusive (no result: LmPK inhibitor, Cycloheximide cs, Shiga inhibitor)
Nc1ccccc1C(=O)OCc1ccc([N+](=O)[O-])cc1	Cycloheximide cs 33, Shiga inhibitor 76
CCOCCCNC(=O)c1cn(C)c2ccc(S(=O)(=O)N3CCCCC3)cc2c1=O	Pf growth 96h inconclusive
Cc1cc(C)n(CCC(=O)N=Nc2c(O)[nH]c3ccccc23)n1	none
COc1cc2c(cc1OC)C1Cc3ccc(OC)c(OC)c3C[N+]1([O-])CC2 (centres undefined)	none
COc1ccc(NC(=O)Nc2nc3ccccc3s2)cc1	Pf growth 96h inconclusive, Cycloheximide cs 44, Shiga inhibitor 114
COc1cc(OC)cc(OC(=O)C2CCN(C(=O)c3ccc(F)cc3)CC2)c1	none (no result: LmPK inhibitor, Cycloheximide cs, Shiga inhibitor)
CCC(=O)N1CCc2cc(CNS(=O)(=O)c3cc(OC)ccc3OC)ccc21	none (no result: Pf growth 96h, LmPK inhibitor, Pf growth 48h)
O=C(NC(=S)NCc1ccncc1)c1ccccc1	none
COc1ccc(NC(=O)c2cccc(S(=O)(=O)N3CCCCCC3)c2)cc1	Pf growth 48h inconclusive
O=[N+]([O-])c1ccc(O)c(C=Nc2cccc3ccccc23)c1	Pf growth 96h inconclusive
O=C(c1ccc(F)cc1)c1ccc(N2CCCCC2)cc1	Cycloheximide cs 61, Shiga inhibitor 97
COc1ccccc1C(=O)NCC(=O)N1CCN(S(=O)(=O)c2ccccc2C(F)(F)F)CC1	Pf growth 96h 8.28µM, Pf growth 48h inconclusive (no result: LmPK inhibitor, Cycloheximide cs, Shiga inhibitor)
N/C(=N\O)c1ccccc1-n1cccc1	Pf growth 48h inconclusive
Cc1nccc(-c2sc(-c3cccs3)nc2C)n1	Cycloheximide cs 35.9, Shiga inhibitor 57.9
C/C(=N\NC(=O)CN(c1ccc(Oc2ccccc2)cc1)S(C)(=O)=O)C(C)(C)C	Cycloheximide cs 33.3, Pf growth 48h inconclusive
Cc1ccc(N=Nc2c(C)[nH]n(C(N)=S)c2=O)cc1	Pf growth 96h inconclusive, Pf growth 48h inconclusive
Cc1ccc(NC(=O)CCl)cc1S(=O)(=O)N1CCCCCC1	Pf growth 96h 9.3µM
Nc1nonc1-c1noc(N2CCOCC2)n1	none
O=C(OCCCc1cc2ccccc2c(=O)o1)c1ccc2c(c1)OCO2	none (no result: LmPK inhibitor, Cycloheximide cs, Shiga inhibitor)
